Measurements published in PubChem BioAssay (Tox21).
Inconclusive results are not listed. Activity calls are given as the source filed them. Unless noted, the call rests on the fitted dose curve; in most records, active means well fitted curve in the direction sought with a large enough effect in the repeat runs; inconclusive means weak or mixed curves; inactive means no such curve, though single readings can be large; an effect the other way counts as inactive or inconclusive.

Experiments:
[1] = qHTS assay to identify small molecule antagonists of the peroxisome proliferator-activated receptor gamma (PPARg) signaling pathway - cell viability counter screen (AID 743194); further: nearly all actives have a fitted effect of over 55% in size; further: potency means the concentration at half of the fitted maximal effect
Method in brief: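 Cytotoxicity counter screen in PPARg-bla HEK293H cells, same wells as reporter assay. Compounds plus 50 nM rosiglitazone (final) for 17 h at 37 C, then viability read by CellTiter-Glo luminescence.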

[2] = qHTS assay for small molecule agonists of the antioxidant response element (ARE) signaling pathway (AID 743202; active means well fitted activation curve with a large enough effect in the signal ratio in the repeat runs, not every such curve was filed as active; the % refers to the signal ratio; further: potency means the concentration at half of the fitted maximal effect)
Method in brief: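 HepG2 ARE-bla reporter line, 2,000 cells/well; 5 h preincubation 37 C/5% CO2; compound (DMSO) 16 h 37 C; B/G FRET substrate 2 h RT; fluorescence intensity.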

[3] = qHTS assay for small molecule agonists of the antioxidant response element (ARE) signaling pathway - cell viability counter screen (AID 743203; calls by dose curve; further: nearly all actives have a fitted effect of over 55% in size; further: potency means the concentration at half of the fitted maximal effect)
Method in brief: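 Viability counter screen: stably transfected ARE-bla HepG2 line, 16 hrs compound exposure at 37C/5% CO2, ATP-based CellTiter-Glo luminescence measured in the reporter wells.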

[4] = qHTS assay for small molecule activators of the heat shock response signaling pathway - cell viability counter screen (AID 743209); further: nearly all actives have a fitted effect of over 50% in size; further: potency means the concentration at half of the fitted maximal effect
Method in brief: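 Viability of HSE-bla HeLa cells is measured with CellTiter-Glo in the wells already used for the reporter read. Compound exposure lasts 5 h at 37 C, and luminescence is read after 30 min at room temperature.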

[5] = qHTS assay to identify small molecule agonists of the farnesoid-X-receptor (FXR) signaling pathway - cell viability counter screen (AID 743218); further: nearly all actives have a fitted effect of over 45% in size; further: potency means the concentration at half of the fitted maximal effect
Method in brief: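 Viability of FXR-bla HEK 293T cells is measured by ATP-based CellTiter-Glo luminescence following 16 h compound treatment at 37 C and a prior 2 h room-temperature beta-lactamase substrate step.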

[6] = qHTS assay to identify small molecule antagonists of the farnesoid-X-receptor (FXR) signaling pathway - cell viability counter screen (AID 743221; active means well fitted cell-killing curve with a large enough effect in the repeat runs, not every such curve was filed as active; further: nearly all actives have a fitted effect of over 50% in size; further: potency means the concentration at half of the fitted maximal effect)
Method in brief: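 GeneBLAzer FXR-UAS-bla HEK 293T cells, compound plus chenodeoxycholic acid (50 uM final), 16 h at 37 C. CellTiter-Glo added to the same wells after the beta-lactamase read; luminescence read after 30 min at room temperature as viability.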

[7] = biological target: Vitamin D3 receptor (Homo sapiens) (UniProt P11473); assay: qHTS assay to identify small molecule agonists of the vitamin D receptor (VDR) signaling pathway (AID 743222; calls by dose curve)
Method in brief: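 Fluorescence from cleaved LiveBLAzer B/G FRET substrate served as readout. VDR-bla cells had been treated 16 h at 37C with test compounds in DMSO, following a 4 h settling period, and substrate was loaded for 2 h at RT.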

[8] = biological target: Vitamin D3 receptor (Homo sapiens) (UniProt P11473); assay: qHTS assay to identify small molecule antagonists of the vitamin D receptor (VDR) signaling pathway (AID 743223; active means well fitted inhibition curve with a large enough effect in the signal ratio in the repeat runs, not every such curve was filed as active; the % refers to the signal ratio)
Method in brief: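 VDR-bla cells were treated with compound plus 3 nM final 1alpha,25-dihydroxyvitamin D3 for 16 h at 37C. Beta-lactamase reporter read by B/G FRET substrate fluorescence after 2 h at room temperature. qHTS format.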

[9] = qHTS assay to identify small molecule agonists of the vitamin D receptor (VDR) signaling pathway - cell viability counter screen (AID 743224); further: nearly all actives have a fitted effect of over 50% in size; further: potency means the concentration at half of the fitted maximal effect
Method in brief: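 Compounds were pin-transferred onto VDR-bla cells plated 4 h earlier; following 16 h incubation at 37C, cell viability was quantified by CellTiter-Glo luminescence after 30 min at room temperature.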

[10] = biological target: Peroxisome proliferator-activated receptor gamma (Homo sapiens) (UniProt P37231); assay: qHTS assay to identify small molecule agonists of the peroxisome proliferator-activated receptor gamma (PPARg) signaling pathway (AID 743094; active means well fitted activation curve with a large enough effect in the signal ratio in the repeat runs, not every such curve was filed as active; the % refers to the signal ratio)
Method in brief: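 Reporter activation was scored by fluorescence of cleaved LiveBLAzer B/G substrate (1 h, room temperature) in PPARg-bla HEK293H cells previously treated 17 h at 37C with DMSO-dissolved compounds.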

[11] = biological target: Peroxisome proliferator-activated receptor gamma (Homo sapiens) (UniProt P37231); assay: qHTS assay to identify small molecule antagonists of the peroxisome proliferator-activated receptor gamma (PPARg) signaling pathway (AID 743191; calls by dose curve; further: nearly all actives have a fitted effect of over 30% in size; further: potency means the concentration at half of the fitted maximal effect)
Method in brief: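 GeneBLAzer PPARg UAS-bla HEK293H cells, 5 h post-plating, exposed to compounds 17 h at 37C. LiveBLAzer B/G FRET substrate added for 1 h at room temperature; beta-lactamase reporter read by fluorescence intensity.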

[12] = qHTS assay for small molecule activators of the heat shock response signaling pathway (AID 743210; active means well fitted activation curve with a large enough effect in the signal ratio in the repeat runs, with a control signal flat, not every such curve was filed as active; the % refers to the signal ratio;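 further: HeLa cells with beta-lactamase reporter driven by heat shock elements; series mostly up to about 63 µM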)
Method in brief: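 Beta-lactamase reporter read-out: FRET substrate fluorescence after 2.5 h at RT, following 5 h compound treatment at 37 C of HeLa cells carrying HSE-driven bla reporter; quantitative HTS format.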

[13] = qHTS assay to identify small molecule agonists of the peroxisome proliferator-activated receptor delta (PPARd) signaling pathway - cell viability counter screen (AID 743211); further: nearly all actives have a fitted effect of over 55% in size; further: potency means the concentration at half of the fitted maximal effect
Method in brief: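 PPARd-bla HEK293H cells (3000/well) were pre-incubated 5 h at 37 C, then exposed to compound for 17 h at 37 C. After 2 h with LiveBLAzer substrate, CellTiter-Glo was added to the same wells; luminescence read after 30 min at room temperature.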

[14] = biological target: Peroxisome proliferator-activated receptor delta (Homo sapiens) (UniProt Q03181); assay: qHTS assay to identify small molecule agonists of the peroxisome proliferator-activated receptor delta (PPARd) signaling pathway (AID 743212; calls by dose curve)
Method in brief: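 Read-out: beta-lactamase FRET fluorescence after 2 h room-temperature incubation with LiveBLAzer B/G substrate. Cells were HEK293H carrying a UAS-bla reporter for PPARd, treated at 37 C with DMSO-dissolved compounds.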

[15] = qHTS assay to identify small molecule antagonists of the peroxisome proliferator-activated receptor delta (PPARd) signaling pathway - cell viability counter screen (AID 743213); further: nearly all actives have a fitted effect of over 50% in size; further: potency means the concentration at half of the fitted maximal effect
Method in brief: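 Agonist-stimulated (L165041, 300 nM final) HEK293H PPARd UAS-bla cells are exposed to compounds for 17 h at 37 C, and ATP-based luminescence (CellTiter-Glo) from the same wells reports cytotoxicity.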

[16] = biological target: Peroxisome proliferator-activated receptor delta (Homo sapiens) (UniProt Q03181); assay: qHTS assay to identify small molecule antagonists of the peroxisome proliferator-activated receptor delta (PPARd) signaling pathway (AID 743215; active means well fitted inhibition curve with a large enough effect in the signal ratio in the repeat runs, not every such curve was filed as active; the % refers to the signal ratio; further: potency means the concentration at half of the fitted maximal effect)
Method in brief: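 Plated HEK293H PPARd-bla cells rested 5 h at 37 C and 5% CO2. Compound, then agonist L165041 at 300 nM final, was added; 17 h at 37 C followed. Substrate loading, 2 h room temperature, fluorescence measured.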

[17] = biological target: Bile acid receptor (Homo sapiens) (UniProt Q96RI1); assay: qHTS assay to identify small molecule antagonists of the farnesoid-X-receptor (FXR) signaling pathway (AID 743217; active means well fitted inhibition curve with a large enough effect in the signal ratio in the repeat runs, not every such curve was filed as active; the % refers to the signal ratio)
Method in brief: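 Screen of the Tox21 10K library in quantitative HTS format using FXR-UAS-bla HEK 293T reporter cells. Agonist chenodeoxycholic acid, 50 uM final, added with compounds; 16 h incubation at 37 °C; beta-lactamase FRET fluorescence measured.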

[18] = biological target: Bile acid receptor (Homo sapiens) (UniProt Q96RI1); assay: qHTS assay to identify small molecule agonists of the farnesoid-X-receptor (FXR) signaling pathway (AID 743220; active means well fitted activation curve with a large enough effect in the signal ratio in the repeat runs, not every such curve was filed as active; the % refers to the signal ratio)
Method in brief: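 FXR-UAS-bla HEK 293T cells carrying a UAS-driven beta-lactamase reporter were plated for 5 h at 37C/5% CO2, then exposed to DMSO-dissolved Tox21 10K compounds for 16 h at 37C. A LiveBLAzer B/G FRET substrate was loaded for 2 h at room temperature before fluorescence reading.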

[19] = qHTS assay to identify small molecule that activate the aryl hydrocarbon receptor (AhR) signaling pathway - cell viability counter screen (AID 743086);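 further: HepG2 liver cells carrying the AhR DRE luciferase reporter; series mostly up to about 70 µM; nearly all actives have a fitted effect of over 45% in size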
Method in brief: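 HepG2-AhR-luc (HG2L7.5c1) cells, 4000/well, treated 24 h at 37 C with compound; viability measured as CellTiter-Fluor fluorescence after 30 min in the same wells as the luciferase read.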

Measured: Potency

Chain of Vitamin D3 receptor (Homo sapiens) (P11473 whole entry, looked up): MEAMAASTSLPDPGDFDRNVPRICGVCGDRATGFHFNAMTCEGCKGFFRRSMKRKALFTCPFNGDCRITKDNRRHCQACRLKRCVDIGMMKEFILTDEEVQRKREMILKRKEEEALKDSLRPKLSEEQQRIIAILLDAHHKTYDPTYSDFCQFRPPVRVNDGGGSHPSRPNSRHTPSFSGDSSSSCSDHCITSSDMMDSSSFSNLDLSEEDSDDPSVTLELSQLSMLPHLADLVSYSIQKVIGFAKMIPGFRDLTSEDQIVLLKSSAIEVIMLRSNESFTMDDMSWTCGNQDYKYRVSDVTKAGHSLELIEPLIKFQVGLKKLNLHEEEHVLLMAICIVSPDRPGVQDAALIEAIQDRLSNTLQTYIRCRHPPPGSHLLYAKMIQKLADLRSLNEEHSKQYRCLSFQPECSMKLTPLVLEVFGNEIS
Chain of Bile acid receptor (Homo sapiens) (Q96RI1 whole entry, looked up): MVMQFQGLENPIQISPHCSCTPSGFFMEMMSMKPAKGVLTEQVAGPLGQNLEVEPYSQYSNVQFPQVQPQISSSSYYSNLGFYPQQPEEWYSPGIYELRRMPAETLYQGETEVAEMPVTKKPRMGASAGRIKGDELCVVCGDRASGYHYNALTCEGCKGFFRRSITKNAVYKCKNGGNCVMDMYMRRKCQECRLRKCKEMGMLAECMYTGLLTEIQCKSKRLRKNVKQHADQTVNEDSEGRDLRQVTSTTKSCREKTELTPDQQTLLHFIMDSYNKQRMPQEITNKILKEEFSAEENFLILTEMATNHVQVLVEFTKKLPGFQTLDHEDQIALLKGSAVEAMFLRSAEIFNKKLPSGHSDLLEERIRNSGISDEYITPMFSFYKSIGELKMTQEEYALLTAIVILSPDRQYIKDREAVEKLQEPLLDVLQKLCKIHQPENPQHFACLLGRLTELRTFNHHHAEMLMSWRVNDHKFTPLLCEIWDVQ
Chain of Peroxisome proliferator-activated receptor gamma (Homo sapiens) (P37231 whole entry, looked up): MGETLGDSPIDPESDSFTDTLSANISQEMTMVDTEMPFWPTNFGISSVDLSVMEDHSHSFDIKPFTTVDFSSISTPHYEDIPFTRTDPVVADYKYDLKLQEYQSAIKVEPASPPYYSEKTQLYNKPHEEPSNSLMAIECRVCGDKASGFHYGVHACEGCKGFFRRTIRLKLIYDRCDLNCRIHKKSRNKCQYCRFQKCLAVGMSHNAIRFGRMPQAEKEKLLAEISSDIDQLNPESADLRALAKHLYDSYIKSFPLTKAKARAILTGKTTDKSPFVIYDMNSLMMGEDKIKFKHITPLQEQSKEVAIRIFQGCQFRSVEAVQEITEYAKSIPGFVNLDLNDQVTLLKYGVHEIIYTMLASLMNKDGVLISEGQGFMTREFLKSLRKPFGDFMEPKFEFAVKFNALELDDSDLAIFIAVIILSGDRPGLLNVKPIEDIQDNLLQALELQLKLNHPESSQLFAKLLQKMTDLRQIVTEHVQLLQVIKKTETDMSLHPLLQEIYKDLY
Chain of Peroxisome proliferator-activated receptor delta (Homo sapiens) (Q03181 whole entry, looked up): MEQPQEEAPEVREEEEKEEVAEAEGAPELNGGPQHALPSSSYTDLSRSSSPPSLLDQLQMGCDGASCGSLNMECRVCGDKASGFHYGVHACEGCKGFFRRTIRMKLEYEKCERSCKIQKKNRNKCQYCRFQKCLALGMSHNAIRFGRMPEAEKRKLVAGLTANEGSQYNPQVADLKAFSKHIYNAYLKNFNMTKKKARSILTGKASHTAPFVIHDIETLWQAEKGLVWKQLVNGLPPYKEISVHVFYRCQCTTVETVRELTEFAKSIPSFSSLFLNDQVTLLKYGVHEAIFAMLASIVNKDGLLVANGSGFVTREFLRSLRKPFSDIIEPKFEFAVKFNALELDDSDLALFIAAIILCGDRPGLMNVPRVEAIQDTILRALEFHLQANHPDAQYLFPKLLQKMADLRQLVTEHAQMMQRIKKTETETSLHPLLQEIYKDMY

N=C1N=C(N)c2ccccc21
active: [2] 19.3 µM | [3] 54.5 µM | [4] 49 µM
inactive: [1] | [5] | [6] | [7] | [8] | [9]

Nc1ccc2cc(S(=O)(=O)O)cc(O)c2c1N=Nc1ccccc1C(F)(F)F
inactive: [10] | [11] | [1] | [2] | [3] | [4] | [12] | [13] | [14] | [15] | [16] | [17] | [5] | [18] | [6] | [7] | [9]

Nc1ccc2c3c(cccc13)-c1ccccc1-2
active: [1] 49.5 µM | [13] 55.5 µM | [15] 49.5 µM
inactive: [3] | [4] | [6]

CCC(CN)=C(c1ccccc1)c1ccccc1
active: [13] 29.8 µM | [15] 13.3 µM | [5] 23.7 µM
inactive: [1] | [2] | [3] | [4] | [12] | [14] | [7] | [8]

CCCCCOc1ccccc1/C(=C\SC)n1ccnc1
inactive: [1] | [3] | [4] | [15] | [9]
active: [11] 29.8 µM

S=c1[nH]c2ccccc2s1
inactive: [19] | [3] | [13] | [14] | [15] | [6]

Nc1cc(C(F)(F)F)ccc1S
inactive: [11] | [1] | [2] | [3] | [5] | [6] | [7] | [9]

CN(C)CCCOC1(Cc2ccccc2)CCCCCC1
inactive: [11] | [1] | [3] | [4] | [12] | [13] | [14] | [15] | [16] | [6] | [7]

Cc1ccc(O)c2ncccc12
inactive: [18]
active: [2] 4.22 µM | [13] 0.841 µM | [15] 1.19 µM | [9] 0.944 µM

CC(C)(C)c1ccc(C(=O)CCCN2CCC(OC(c3ccccc3)c3ccccc3)CC2)cc1
active: [3] 29.8 µM | [15] 16.8 µM | [5] 26.6 µM
inactive: [19] | [18]

CCc1cc(SCc2sc(-c3ccc(C(F)(F)F)cc3)nc2CN2CCN(c3ccc(OC)cc3)CC2)ccc1OCC(=O)O
active: [1] 24.5 µM | [3] 15.4 µM | [4] 24.5 µM | [15] 5.49 µM | [5] 7.76 µM | [6] 19.5 µM | [9] 19.5 µM

CC(C)C(C)(C)C(C)(C)C(C)(C)S
inactive: [4]

N#CSc1ccc(N)c([N+](=O)[O-])c1
inactive: [3] | [4] | [18]
active: [13] 55.3 µM | [15] 49.3 µM | [9] 55.3 µM

CN(C)[C@@H]1C(=O)C(C(N)=O)=C(O)[C@@]2(O)C(=O)C3=C(O)c4c(O)cccc4C[C@H]3C[C@@H]12
inactive: [1] | [3] | [13] | [15] | [5] | [6] | [9]

C=C(C)C(=O)OCC(O)COc1ccc(C(C)(C)c2ccc(OCC(O)COC(=O)C(=C)C)cc2)cc1 (configuration not stated)
active: [13] 54.9 µM | [15] 13.8 µM | [16] 27.5 µM | [9] 12.3 µM
inactive: [19] | [3] | [14] | [18] | [7]

CC[C@@]1(O)C(=O)OCc2c1cc1n(c2=O)Cc2c-1nc1ccccc1c2/C=N/OC(C)(C)C
active: [3] 0.335 µM | [4] 0.473 µM | [13] 11.9 µM | [5] 13.3 µM

CC(C)OC(=O)c1cc2c(OCC(O)CNC(C)(C)C)cccc2[nH]1 (configuration not stated)
inactive: [19] | [3] | [4] | [12] | [15] | [16] | [5] | [7] | [9]

Clc1ccc(C(Cn2ccnc2)OCc2ccc(Sc3ccccc3)cc2)c(Cl)c1 (configuration not stated)
inactive: [14] | [15] | [16] | [7]
active: [9] 33.5 µM
